A selection: hits, their analogues and other compounds. The true share with any hit is near 6.2%.
LASV entry inh: qHTS for Inhibitors of binding or entry into cells for Lassa Virus. Potency, µM (titrated, usually from 37.9 µM), actives largely listed as inhibitors. Lassa virus pseudotype entry inhibition, cell reporter. AID 540256, 2011. 300,000 tested, 1.2% active; calls by dose curve; tested in HEK293 cells; note: nearly all actives have a fitted effect of over 50% in size
HCMV antiviral: qHTS Assay for inhibitors of the human cytomegalovirus (HCMV); HFF cells, HCMV-luciferase reporter, 72 h; active compounds read low; 410,000 tested, 4.5% active; activity change, negative = inhibition, % at 57.5 µM; in the data active = activity change below about -60%; inconclusive = no clear call, values can overlap the other calls; inactive = above about -39%
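Screen run at 2 compound doses on HFFs infected with reporter HCMV, MOI 1 PFU/cell. Luciferase activity from cell lysates at 72 h post infection gave inhibition relative to buffer-only and Salinomycin wells.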
MARV entry inh: qHTS for inhibitors of binding or entry into cells for Marburg Virus. Potency, µM (top dose mostly 37.8 µM), usual class: inhibitors. Marburg virus pseudotyped entry inhibition, cell reporter. AID 540276, 2011. 300,000 tested, 1.8% active; calls by dose curve; tested in HEK293 cells
FMDV antiviral: High Throughput Screening for Foot and Mouth Disease Virus Antivirals; Potency, µM (titrated, usually from 57.9 µM), most hits filed as inhibitors; FMDV antiviral cell-based qHTS; 410,000 tested, 1.2% active; AID 1159524, 2015; calls by dose curve; tested in HEK293T cells; note: read-out not given here; nearly all actives have a fitted effect of over 45% in size
Of the large screens only hits and unclear results are named; the others gave an inactive call.

COc1ccc(-c2cc(-c3cccs3)c(C#N)c(SCC(=O)NCc3ccccc3OC)n2)cc1	LASV entry inh inconclusive, HCMV antiviral -61, MARV entry inh inconclusive
Cc1cc(O)c(C(=O)/C=C/c2ccccc2Br)c(=O)o1	LASV entry inh inconclusive, HCMV antiviral -87.3, FMDV antiviral 11.2µM
O=C(NCCCN1CCCC1=O)c1cc(-c2cccnc2)nc2ccc(Cl)cc12	none
COc1ccc(NC(=S)NC(NC(=O)CF)C(Cl)(Cl)Cl)cc1[N+](=O)[O-] (configuration not stated)	none (no result: LASV entry inh, MARV entry inh)
COc1cccc(CN2CCC(N(CCc3ccccc3)Cc3ccccc3)CC2)c1OC	LASV entry inh inconclusive, HCMV antiviral -64, MARV entry inh 7.9µM, FMDV antiviral inconclusive
Cc1cccc(NC(=O)c2ccc(Cl)c(S(=O)(=O)N3CCCC3)c2)n1	MARV entry inh inconclusive
CCN(Cc1cc2cccc(C)c2[nH]c1=O)C(=O)c1ccccc1OC	none
COc1ccc(S(=O)(=O)N(C)C)cc1NC(=O)Cc1cccs1	none
CSCCC(c1nnnn1-c1ccc2c(c1)OCCO2)N1CCC(n2c(=O)[nH]c3ccccc32)CC1 (configuration not stated)	HCMV antiviral -71.5 (no result: LASV entry inh, MARV entry inh)
O=C(NCc1cccc(Cl)c1)C1CCCN(c2nn3cc(-c4ccc(F)cc4)nc3s2)C1 (configuration not stated)	HCMV antiviral active, FMDV antiviral 11µM (no result: MARV entry inh)
Cc1ccc(C)c(NC(=S)N2CCN(S(=O)(=O)c3ccccc3)CC2)c1	HCMV antiviral -71
CCC(C)c1ccc(S(=O)(=O)N2CCN(C(C)C(=O)NC3CCCC3)CC2)cc1 (configuration not stated)	LASV entry inh 2.82µM, HCMV antiviral inconclusive
CCCc1n[nH]c2c1/C(=N\OCC)CC(C)(C)C2	none
COc1ccc(N2CCN(C(=O)CCc3c(C)nn(-c4ccc(N5CCCC5)nn4)c3C)CC2)cc1	none (no result: MARV entry inh)
COc1cc(Cl)ccc1NC(=S)N(CCCN1CCOCC1)Cc1cn(C)c2ccccc12	LASV entry inh inconclusive, HCMV antiviral -91.9, MARV entry inh inconclusive
O=C(CCCc1ccccc1)c1ccc2c(c1)OCCO2	LASV entry inh inconclusive, HCMV antiviral -91.2, MARV entry inh 0.461µM, FMDV antiviral 7.94µM
COc1cc(C(=O)Nc2cc(C)ccc2OCc2cc(=O)n3cc(C)sc3n2)cc(OC)c1OC	none (no result: MARV entry inh)
O=C(N/N=C/c1cc(Br)c(O)c(Br)c1O)c1ccc2c(c1)OCCO2	LASV entry inh inconclusive, HCMV antiviral -81.8
CN(C)c1ccc(C(=S)Nc2ccccc2)cc1	LASV entry inh inconclusive, HCMV antiviral -65, MARV entry inh 14µM
CN(Cc1ccccc1)C(=O)c1ncn(C)c1C(=O)N(C)Cc1ccccc1	none (no result: LASV entry inh, MARV entry inh)
COc1ccccc1NC(=O)Nc1nc(CC(=O)N2CCN(c3ccccc3)CC2)cs1	LASV entry inh inconclusive, FMDV antiviral inconclusive
O=C1CN(C(=O)c2ccc(Cl)c(S(=O)(=O)N3CCc4ccccc43)c2)c2ccccc2N1	LASV entry inh inconclusive, HCMV antiviral inconclusive, MARV entry inh 3.5µM, FMDV antiviral inconclusive
Cc1cc(C(=O)CSc2nnnn2C)c(C)n1C1CC1	none (no result: LASV entry inh, MARV entry inh)
CCCN1C(=O)C2(SC(NC(C)=O)=NN2C(C)=O)c2cc(C)ccc21 (configuration not stated)	none (no result: LASV entry inh)
C=CCn1c(SCC(=O)Nc2nnc(C)s2)nnc1C1CC1	MARV entry inh inconclusive
COc1ccc(C(=O)NCCNc2nc3c(C)cccc3cc2C#N)cc1OC	none (no result: LASV entry inh, MARV entry inh)
CCCCCC(=O)N1C[C@@H](n2cc(COC(=O)c3ccccc3)nn2)[C@H](O)C[C@@H]1c1ccc(OC)cc1	none (no result: LASV entry inh, MARV entry inh)
Cc1cccc(C)c1N1CCN(S(=O)(=O)c2ccccc2)CC1	none (no result: LASV entry inh, MARV entry inh)
Cc1nc(SCC(=O)N(C)Cc2ccco2)c2c(C)c(C)sc2n1	LASV entry inh inconclusive, HCMV antiviral inconclusive, MARV entry inh 7.3µM, FMDV antiviral inconclusive
CCc1ccc2[nH]c(=O)c(C(c3nnnn3CC3CCCO3)N3CCCc4ccccc43)cc2c1 (configuration not stated)	MARV entry inh 9.2µM
O=C(Nc1ccc(N2CCOCC2)cc1)c1ccc([N+](=O)[O-])o1	HCMV antiviral -103.0, MARV entry inh inconclusive
O=C(N/N=C/c1ccccc1O)c1ccc2c(c1)OCO2	LASV entry inh inconclusive, HCMV antiviral -91.9, MARV entry inh 5.01µM
Cc1ccc(CNC(=O)c2ccc(N3CCCC3=O)cc2)cc1	none
O=c1[nH]c2cc3c(cc2cc1C(c1nnnn1Cc1ccccc1)N1CCCc2ccccc21)OCO3 (configuration not stated)	HCMV antiviral -85, MARV entry inh inconclusive
CCCCNC(=S)N1CCn2cccc2C1c1cccnc1 (configuration not stated)	none
CCOc1ccc(/C=C2\SC(=S)N(CCC(=O)N(CCO)c3ccccc3)C2=O)cc1	LASV entry inh inconclusive, HCMV antiviral -100, MARV entry inh inconclusive
